Hit rate of the full screen: of about 310,000 compounds, about 11,000 (3.5%) were called active. Another 4% or so got no clear call; they are omitted. The sample holds actives, similar compounds and a random draw of the others, so the mix is not that of the screen. Calls come from the whole dose curve; as a rule, active = well fitted inhibition curve with a large enough effect; inconclusive = small, poorly fitted or top-dose-only effect, or another doubt; inactive = no such curve, though single readings can be large or run the other way.
Potency is the fitted concentration of half-maximal effect.

This assay addresses 4'-phosphopantetheinyl transferase ffp (Bacillus subtilis) (UniProt Q9F4F7). Description: qHTS Assay for Inhibitors of Bacillus subtilis Sfp phosphopantetheinyl transferase (PPTase).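 For largest response in the series, negative = inhibition: 0% = enzyme reaction without inhibitor and -100% = no enzyme wells.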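 Note: the enzyme is Sfp with the accession as filed and its product quenches rhodamine fluorescence.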 The settings on record: Biochemical Sfp PPTase activity. The essentials:
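Step 1, compound plus 15 nM Sfp-PPTase, 15 min, room temperature. Step 2, add rhodamine-CoA (5 uM) and BHQ-2-YbbR (12.5 uM). Step 3, read 525/598 nm fluorescence at 0 and 30 min.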
As to `CCOc1ccc(CN2CCN(CCCc3ccccc3)C(CCO)C2)cc1` (configuration not stated), the largest response in the series, negative = inhibition was 7.43% (inactive). On the same count and under the same terms, as for `Cc1ccc(C(=O)NC23CC4CC(CC(C4)C2)C3)c(Cl)c1`, the figure is 2.46% (inactive); as for `CC1=C(C(=O)OC2CCCCC2)C(c2ccccc2F)NC(=O)N1` (configuration not stated), 7.52% (inactive); as for `C=CCc1ccccc1OCC(=O)N/N=C/c1ccccc1OCC`, -17.8% (inactive). On the same count and under the same terms, as for `COC(=O)c1cnn2c(C(F)(F)F)cc(-c3ccco3)nc12`, the figure is -3.33% (inactive); as for `CCN1CCN(CCNC(=O)c2ccc3c(c2)NC(=O)/C(=C\c2ccc(OC)c(OC)c2)S3)CC1`, -5.49% (inactive).

With `N#Cc1ccccc1-n1c(N)c(C(=O)N2CCCC2)sc1=S`, the Potency is 25.1 µM (active). In the case of `COc1ccc(CNC(=O)CCN2C(=O)c3ccccc3C2=O)cc1`, the largest response in the series, negative = inhibition was 10.6% (inactive).

With `Cc1cc(NC(=O)CCN2CCN(Cc3ccccc3)CC2)ccc1Br`, the largest response in the series, negative = inhibition was -5.6% (inactive). Same read-out and setting: as for `CSc1ncccc1C(=O)Nc1ccc(C)cn1`, the figure is 10.7% (inactive). With `O=C1CC(N2CCN(c3ccc(F)cc3)CC2)C(=O)N1c1ccccc1` (configuration not stated), the largest response in the series, negative = inhibition is 0.505% (inactive). Still for that read-out and setting: with `COc1ccc(CCNC(=O)C(=O)NCC2OCCN2S(=O)(=O)c2ccc(OC)c(C)c2)cc1` (configuration not stated) the figure was 8.83% (inactive); with `CCN(C(=O)c1cc([N+](=O)[O-])ccc1NCc1cccnc1)c1ccccc1`, -0.174% (inactive).

Consider `Cc1ccc(CSCC2Nc3ccc(C(=O)N4CCN(c5ccc(F)cc5)CC4)cc3NC2=O)cc1` (configuration not stated), for which the Potency was 50.1 µM (active). `Cc1ccc(OCC(=O)NC(C)c2ccccc2)cc1C` (configuration not stated): the largest response in the series, negative = inhibition was -3.78% (inactive). Regarding `CC(=O)Nc1ccc(/C=N/NC(=O)c2cccs2)cc1`, the largest response in the series, negative = inhibition is 9.99% (inactive).

In the case of `COc1ccc2[nH]c(=O)c(CN(Cc3nnnn3CCc3ccccc3)CC3CCCO3)cc2c1` (configuration not stated), the largest response in the series, negative = inhibition was 0.899% (inactive). Still for that read-out and setting: as for `COc1ccc(N2C(=O)C(Cc3ccccc3)NC2=S)cc1` (configuration not stated), the figure is 6.01% (inactive). `O=C(Cc1cccs1)Nc1cccc(-c2nc3ccccc3[nH]2)c1`: the largest response in the series, negative = inhibition was 9.29% (inactive). Still for that read-out and setting: with `Cc1cccc(C(=O)NNC(=O)c2cccc([N+](=O)[O-])c2)c1` the figure was 12.7% (inactive); with `Cc1ccc(S(=O)(=O)NCCC(=O)Nc2cccc(S(N)(=O)=O)c2)cc1C`, -1.6% (inactive); with `CCCCNC(=O)CCn1nc(-c2ccc(Cl)cc2)ccc1=O`, 10.2% (inactive).

Regarding `CN1C(=O)C(CC(=O)Nc2ccccc2)S/C1=N/c1nccs1` (configuration not stated), the largest response in the series, negative = inhibition was 15.1% (inactive). `CN(c1ccccc1)c1ccc(/C=c2\s/c(=C(/C#N)C(=O)C(C)(C)C)n(Cc3ccco3)c2=O)cc1`: the largest response in the series, negative = inhibition was -21.7% (inactive).

`Cc1cc(C)nc(N/N=C/c2ccc([N+](=O)[O-])o2)n1`: the Potency was 79.4 µM (active). With `O=C(Nc1cccc([N+](=O)[O-])c1)Nc1ccc(Cl)cn1`, the largest response in the series, negative = inhibition was 13.8% (inactive).

With `O=C(COC(=O)CCC(=O)c1cccs1)NCc1ccco1`, the Potency is 35.5 µM (active). As for `O=C(c1cccc([N+](=O)[O-])c1)N1CCN(C(=O)c2ccco2)CC1`, the largest response in the series, negative = inhibition is 3.81% (inactive). `Cc1ccc(C)c(NC(=S)NNC(=O)c2csc(C)c2)c1`: the largest response in the series, negative = inhibition is 9.77% (inactive).

As to `NS(=O)(=O)c1ccc(CCNS(=O)(=O)c2cccc3cccnc23)cc1`, the largest response in the series, negative = inhibition was 2.24% (inactive). The same measure, in the same setting: with `COc1cc(CN2CC(C)CC(C)C2)cc([N+](=O)[O-])c1O` (configuration not stated) the figure was -8.11% (inactive). For `COc1ccc(NC(=O)CSc2nncc(=O)n2N)cc1OC`, the largest response in the series, negative = inhibition was 9.26% (inactive).

For the compound `CCOC(=O)CC1=CC(=O)Nc2ccccc2N1`, the largest response in the series, negative = inhibition is -6.73% (inactive). On the same count and under the same terms, as for `O=C(CCc1nnc(Cc2ccc3c(c2)OCO3)o1)NCCc1ccccc1Cl`, the figure is -0.572% (inactive); as for `COC(=O)c1sc(N2CCN(Cc3ccccc3)CC2)nc1N`, -0.821% (inactive). Same read-out and setting: with `Cn1cc(C(=O)c2ccc(Cl)cc2Cl)cc1C(=O)NN` the figure was 10.1% (inactive). Same read-out and setting: with `c1ccc(Cc2nn3c(Cn4cnc5ccccc54)nnc3s2)cc1` the figure was -63.8% (inactive). Take `C=CCn1c(CNC(=O)c2ccco2)nnc1SCC(=O)c1ccc(OC)cc1`: the largest response in the series, negative = inhibition was 17.3% (inactive). The same measure, in the same setting: with `COC(=O)c1ccc(CN2C(=O)NC(c3ccccc3)(c3ccccc3)C2=O)o1` the figure was 23.7% (inactive). As for `COc1ccccc1-c1nnc(NC(=O)c2cccc(N3C(=O)CCC3=O)c2)o1`, the largest response in the series, negative = inhibition is 2.11% (inactive). The same measure, in the same setting: as for `COc1ccc(/C(O)=C2/C(=O)C(=O)N(CCCN(C)C)C2c2ccccc2)cc1OC` (configuration not stated), the figure is 6.96% (inactive). As for `CCn1c(SCC(=O)NC2CC2)nnc1-c1ccncc1`, the largest response in the series, negative = inhibition is 12.1% (inactive). The same measure, in the same setting: with `CC(C)(C)NC(=O)C(c1ccc(Cl)cc1)N(CCO)C(=O)c1snc(C(N)=O)c1N` (configuration not stated) the figure was 3.24% (inactive); with `CCCCOc1ccc(C(C)(O)CCN2CCOCC2)cc1` (configuration not stated), 6.22% (inactive); with `CC1=NOC(=O)/C1=C\c1ccccc1`, -4.08% (inactive). Same read-out and setting: with `Cc1cc(C)n(-c2ccc(Cl)c(C(=O)O)n2)n1` the figure was -14.9% (inactive).

Consider `Cc1cc(-c2n[nH]c(=S)n2/N=C/c2ccco2)n[nH]1`, for which the Potency is 79.4 µM (active). Turning to `Cn1nccc1C(=O)NC1CCCc2c1cnn2-c1ccc(F)cc1F` (configuration not stated), the largest response in the series, negative = inhibition was 12.2% (inactive). With `COc1ccccc1Oc1ccc(N2CC(C(=O)OCC(=O)c3ccc(F)cc3)CC2=O)cc1` (configuration not stated), the largest response in the series, negative = inhibition was -1.84% (inactive). Same read-out and setting: as for `COC(=O)c1cc(NC(=O)c2cccnc2)ccc1N1CCOCC1`, the figure is 9.31% (inactive). Still for that read-out and setting: with `COc1ccccc1OCC(O)CN1CCOCC1` (configuration not stated) the figure was 15.2% (inactive).

For the compound `O=C(CCCN1C(=O)/C(=C/c2ccccc2)SC1=S)Nc1ccc(O)cc1`, the largest response in the series, negative = inhibition was 12.2% (inactive). The same measure, in the same setting: as for `Cc1ccc(-c2nn(-c3ccccc3)cc2/C=C/C(=O)Nc2cccc(S(N)(=O)=O)c2)cc1`, the figure is 12.2% (inactive); as for `CCc1nc(NCCO)c(C#N)c2c1CCCC2`, -0.704% (inactive). As to `CCOC(=O)C1CCCN(CCSc2ccc(C)cc2)C1` (configuration not stated), the largest response in the series, negative = inhibition is 12.5% (inactive).

For the compound `O=C(CSc1ncn[nH]1)NCc1ccc2c(c1)OCO2`, the largest response in the series, negative = inhibition is 9.23% (inactive). `Cc1cc(=O)[nH]c(=S)[nH]1`: the Potency is 31.6 µM (active).

Regarding `O=C(N/N=C\c1cc(Br)c(Br)o1)C1COc2ccccc2O1` (configuration not stated), the Potency was 39.8 µM (active). With `COC(=O)c1ccc2ccccc2c1OC1OC(CO)C(O)C(O)C1NC(C)=O` (configuration not stated), the largest response in the series, negative = inhibition was 4.77% (inactive). Take `O=C(NCc1ccccn1)c1cc(Br)ccc1Cl`: the largest response in the series, negative = inhibition is -2.95% (inactive).

Take `O=C(N/N=C/c1ccccn1)C12CC3CC(CC(C3)C1)C2`: the largest response in the series, negative = inhibition was -35% (inactive). Still for that read-out and setting: with `O=C(NCC(=O)N1CCN(c2ccccc2O)CC1)c1ccc2ccccc2c1` the figure was 2.02% (inactive); with `CCOC(=O)c1c(-c2ccc(-c3ccccc3)cc2)csc1NC(=O)CCC(=O)O`, -8.3% (inactive); with `Cc1cccc(OCC(=O)Nc2ccc(NC(=O)c3ccco3)c(C)c2)c1`, 16.8% (inactive). Still for that read-out and setting: as for `COc1ccc(-n2cnnc2SCC(=O)Nc2cccc(S(N)(=O)=O)c2)cc1`, the figure is 3.4% (inactive). With `CC(CCc1ccccc1)NC(=O)COC(=O)c1ccc(F)cc1` (configuration not stated), the largest response in the series, negative = inhibition is -4.51% (inactive). On the same count and under the same terms, with `CC(C)OCCCNC(=O)CN1C(=O)/C(=C/c2ccccc2F)Oc2ccccc21` the figure was -3.78% (inactive); with `C=CCOc1ccc(/C=C2\SC(=S)N(CCC(=O)O)C2=O)cc1`, 6.13% (inactive); with `Cc1cc(NCc2cccnc2)no1`, 1.54% (inactive). Take `O=C(CCCN1C(=O)/C(=C\c2ccco2)SC1=S)Nc1cccc2ccccc12`: the Potency is 56.2 µM (active). For the compound `Cc1ccc2sc(NNC(=O)c3ccc4c(c3)OCCO4)nc2c1C`, the Potency is 28.2 µM (active). Consider `CC(N)(C(=O)O)c1ccc(-c2nn[nH]n2)cc1` (configuration not stated), for which the Potency was 35.5 µM (active). `O=CN1CCN(C(=O)c2ccc3c(c2)OCO3)CC1`: the largest response in the series, negative = inhibition is 5.66% (inactive).

Consider `Cc1ccnc(-n2sc3ccccc3c2=O)n1`, for which the Potency was 2.51 µM (active).

Turning to `O=S(=O)(c1ccc(NC(=S)NN=C(C2CC2)C2CC2)cc1)N1CCOCC1`, the Potency was 44.7 µM (active). Same read-out and setting: as for `Cc1coc2c(O)cc3c(c12)OC1(N2CCCCC2)C(=O)NCCCC31` (configuration not stated), the figure is 28.2 µM (active). `CC1CCC(NS(=O)(=O)c2ccc3c(c2)n(C)c(=O)c(=O)n3C)CC1` (configuration not stated): the largest response in the series, negative = inhibition is 8.22% (inactive). Consider `CCOC(=O)/C(C#N)=C/c1ccc(N2CCCCC2)cc1`, for which the largest response in the series, negative = inhibition was -25.4% (inactive).

For `N#Cc1ccsc1NC(=O)CN1CCN(S(=O)(=O)c2cc(Cl)ccc2Cl)CC1`, the largest response in the series, negative = inhibition was -21.5% (inactive). On the same count and under the same terms, with `CCOc1ccc(S(=O)(=O)NCC2CCCO2)cc1` (configuration not stated) the figure was 12.6% (inactive); with `C=CCn1c(CCc2ccc(OC(C)C)cc2)n[nH]c1=S`, 14.2% (inactive). For `O=C(c1cc(C(=O)N2CCN(c3ccc(F)cc3)CC2)cc([N+](=O)[O-])c1)N1CCN(c2ccc(F)cc2)CC1`, the largest response in the series, negative = inhibition was 21.7% (inactive). Still for that read-out and setting: as for `O=C(Nc1cccc([N+](=O)[O-])c1)Nn1cnnc1`, the figure is 16.6% (inactive). Take `CC1CN(CCCOc2ccccc2-c2ccccc2)CC(C)O1` (configuration not stated): the Potency is 56.2 µM (active). With `COc1ccc(C(=O)n2nc(C)c(Br)c2C)cc1OC`, the largest response in the series, negative = inhibition is 16.8% (inactive). The same measure, in the same setting: with `CC(C)N1CCc2c(sc(NC(=O)Cc3ccccc3)c2C#N)C1` the figure was 11.3% (inactive); with `N[C@@H](Cc1ccccc1)C(=O)N1CCC(C(=O)NCC(=O)Nc2ccc(F)cc2)CC1`, -3.37% (inactive). In the case of `Cc1cccc(N2C(=O)SC(SC(=Nc3ccccc3)Nc3ccccc3)C2=O)c1` (configuration not stated), the Potency is 10 µM (active). Turning to `COc1cc(S(=O)(=O)Nc2ncn[nH]2)ccc1Cl`, the largest response in the series, negative = inhibition is -14.8% (inactive). As for `O=C(NCc1ccccn1)c1ccc2nc(-c3ccco3)c(-c3ccco3)nc2c1`, the Potency is 14.1 µM (active). `Cc1ccc(NS(=O)(=O)c2ccc(N/N=C/c3ccccc3OCC(=O)O)c([N+](=O)[O-])c2)c(C)c1`: the Potency was 79.4 µM (active). `C=CCSc1nc2c(c(=O)[nH]c(=O)n2C)n1Cc1ccccc1`: the largest response in the series, negative = inhibition is 9.86% (inactive).

For `C/C(CC(=O)NC(C)c1ccccc1)=N\NC(N)=S` (configuration not stated), the Potency is 79.4 µM (active). For the compound `COc1ccc(NC(=O)c2cccc(Cl)c2)c[n+]1[O-]`, the largest response in the series, negative = inhibition was -0.333% (inactive). As to `CCOCCOC(=O)C(C)Oc1ccc(Oc2ncc(C(F)(F)F)cc2Cl)cc1` (configuration not stated), the largest response in the series, negative = inhibition was -1.26% (inactive). For the compound `Fc1ccccc1Cn1cnc(NC(=S)NCCc2ccccc2)n1`, the largest response in the series, negative = inhibition was -24.4% (inactive). As for `OCCNc1nc(Nc2ccc(Cl)c(Cl)c2)nc2ccccc12`, the Potency is 79.4 µM (active).

(Values after PubChem BioAssay AID1490 (National Center for Advancing Translational Sciences (NCATS), 2009).)
